# Values joined by “and” are separate entries in the source; they are usually repeats but may differ in a detail not shown here. Equal values may be shown once. Active and inactive are the calls of the source. How the source made its calls: active means hit-call score of the fitted dose curve at least 0.9, where 1 is the maximum; inactive means score below 0.9.
# Read-out: Cytochrome P450 (CYP1A2), CYP1A2 (gene 1544)
# Assay: LTEA_HepaRG_CYP1A2: Life Technologies and Expression Analysis (LTEA) Assay for Cytochrome P450 (CYP1A2) using HepaRG (AID 2283479);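 on AC50: TaqMan qRT-PCR transcript level normalized to ACTB GAPDH and POLR2A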
# Details: mRNA level, 48 h; actives raise or lower the signal
# How it was run: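 CYP1A2 transcript measured by TaqMan qRT-PCR against three housekeeping genes after 48-hour chemical exposure of HepaRG cells. Eight-point half-log series topping at 100 uM in 0.5% DMSO, duplicates; gain or loss fitted relative to vehicle.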
SMILES,outcome,AC50
O=C(O)C(F)(F)C(F)(F)C(F)(F)C(F)(F)C(F)(F)C(F)(F)C(F)(F)F,inactive,–
CC(C)N(C(=O)COc1nnc(C(F)(F)F)s1)c1ccc(F)cc1,inactive,–
OCCOc1ccccc1,inactive,–
O=C(Nc1ccccc1)Nc1cnns1,–,68 µM (active)
CNC(=O)CSP(=S)(OC)OC,–,16.2 µM (active)
ClC1C(Cl)C(Cl)C(Cl)C(Cl)C1Cl (configuration not stated),inactive,–
CCCN(CCC)c1c([N+](=O)[O-])cc(C(F)(F)F)cc1[N+](=O)[O-],–,32.3 µM (active)
O=S(=O)(O)C(F)(F)C(F)(F)C(F)(F)C(F)(F)C(F)(F)C(F)(F)C(F)(F)C(F)(F)F,–,84.5 µM (active) and 10.3 µM (active) and 48 µM (active)
CN1CSC(=S)N(C)C1,–,34.7 µM (active)
CC1(c2ccc(Oc3ccccc3)cc2)OC(=O)N(Nc2ccccc2)C1=O (configuration not stated),–,50.2 µM (active)
O=C1c2ccccc2C(=O)N1SC(Cl)(Cl)Cl,inactive,–
CCOC1Oc2ccc(OS(C)(=O)=O)cc2C1(C)C (configuration not stated),–,73.3 µM (active)
CC(C)(C)C(O)C(Oc1ccc(Cl)cc1)n1cncn1 (configuration not stated),–,22.2 µM (active) and 36.8 µM (active) and 32.8 µM (active)
COc1nn(CSP(=S)(OC)OC)c(=O)s1,–,12.1 µM (active)
O=C(NC(=O)c1c(F)cccc1F)Nc1ccc(OC(F)(F)C(F)OC(F)(F)F)c(Cl)c1 (configuration not stated),–,12.3 µM (active)
O=C(O)CCCOc1ccc(Cl)cc1Cl,–,73.8 µM (active)
O=[N+]([O-])/N=C1\NCCN1Cc1ccc(Cl)nc1,–,23.6 µM (active)
